{
  "source": "PubChem BioAssay AID1259415",
  "about": "(National Center for Advancing Translational Sciences (NCATS), 2018)",
  "note": "“And” between values parts separate entries of the source, which are not always exact repeats. Equal values may be shown once. Among all 410,000 compounds or so, about 18,000 (4.4%) were called active. Another 7% or so got no clear call; they are omitted. Only a selection was taken, and actives are over-represented in it overall. Unmarked numbers belong to inactive results. Rule as the data show it: active = activity change below about -60%; inconclusive = no clear call, values can overlap the other calls; inactive = above about -39%. % is scaled to controls: 0 for no effect and ±100 for the full control effect.",
  "data": [
    {"assay": "qHTS Assay for inhibitors of the human cytomegalovirus (HCMV)", "conditions": "HFF cells, HCMV-luciferase reporter, 72 h; at 57.5 µM; hits give low values", "method_in_brief": "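Compounds were evaluated in HFFs infected with an HCMV luciferase reporter virus (MOI 1 PFU/cell). Luciferase in lysates collected 72 h post infection served as the replication measure.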", "values": [
      {"smiles": "Cc1ccc(CC2CC(=O)N(c3nc(C)cc(C)n3)C2=O)cc1", "note": "(stereo unspecified)", "activity change, negative = inhibition": "-6.32%"},
      {"smiles": "COc1ccc(Cl)cc1NC(=O)CN(C)C(=O)c1cc(-c2cccs2)nn1-c1ccccc1", "activity change, negative = inhibition": "-21.5%"},
      {"smiles": "CCOC(=O)CSc1nnc(CNC(=O)Cc2ccccc2)n1-c1ccccc1OC", "activity change, negative = inhibition": "-26.6%"},
      {"smiles": "COc1ccc(CCn2c(O)c(C=NC3CC3)c(=O)[nH]c2=O)cc1OC", "activity change, negative = inhibition": "-4.78%"},
      {"smiles": "CCCCNc1c(-c2cccc(Sc3ccc(OC)cc3)c2)nc2ccccn12", "activity change, negative = inhibition": "-28.4%"},
      {"smiles": "COc1ccccc1CNS(=O)(=O)CC12CCC(CC1=O)C2(C)C", "note": "(stereo unspecified)", "activity change, negative = inhibition": "6.14%"},
      {"smiles": "CCC(=O)N1CCc2cc(S(=O)(=O)NC(C(=O)N3CCc4ccccc4C3)C(C)C)ccc21", "note": "(stereo unspecified)", "activity change, negative = inhibition": "-14.7%"},
      {"smiles": "COc1cccc(-c2n[nH]c3c2C(c2cccc(O)c2)N(C)C3=O)c1", "note": "(stereo unspecified)", "activity change, negative = inhibition": "179%"},
      {"smiles": "COc1ccccc1CC(NC(C)=O)C(=O)NC1CCN(C(=O)Nc2ccccc2Cl)CC1", "note": "(stereo unspecified)", "activity change, negative = inhibition": "0.54%"},
      {"smiles": "COCCCNC(=O)/C(C#N)=C/c1c(N2CCCCCC2)nc2ccccn2c1=O", "activity change, negative = inhibition": "-37.9%"},
      {"smiles": "CC1Cc2cc(S(=O)(=O)CCC(=O)NCc3ccc(Cl)cc3)ccc2N1C(=O)C1CC1", "note": "(stereo unspecified)", "activity change, negative = inhibition": "4.59%"},
      {"smiles": "CCN(CC)S(=O)(=O)c1cccc(NC(=O)c2ccc(S(=O)(=O)N3CCCC3)cc2)c1", "activity change, negative = inhibition": "-65.5% (active)"},
      {"smiles": "COc1ccc(CC(=O)Nc2ccc(-c3nnc(-c4ccc(C)cc4)o3)cc2)cc1", "activity change, negative = inhibition": "-63.2% (active)"},
      {"smiles": "CC(C)(C)C(=O)CSc1ccc(S(=O)(=O)N2CCCC2)cn1", "activity change, negative = inhibition": "0%"},
      {"smiles": "Cc1ccc(CN2CCc3nc(N4CCN(C)CC4)ncc3C2)cc1", "activity change, negative = inhibition": "-6.43%"},
      {"smiles": "CCn1c(C(C)NC(=O)c2ccc(C)cc2)n[nH]c1=S", "note": "(stereo unspecified)", "activity change, negative = inhibition": "12.4%"},
      {"smiles": "COc1ccc(NS(=O)(=O)c2ccc(N3CCOCC3)c(NC(=O)c3ccccc3Br)c2)cc1", "activity change, negative = inhibition": "0%"},
      {"smiles": "N=c1n(CCc2ccccc2)c2ccccc2n1Cc1ccccc1F", "activity change, negative = inhibition": "-70.6% (active)"},
      {"smiles": "O=C(NC1CCCCC1)c1ccc2c(c1)N(Cc1ccc(Cl)cc1)C(=O)c1ccccc1S2=O", "note": "(stereo unspecified)", "activity change, negative = inhibition": "8.53%"},
      {"smiles": "CCCCOc1ccc(Cn2c(=O)oc3ccc(C)cc32)cc1OC", "activity change, negative = inhibition": "-4.31%"},
      {"smiles": "Cc1cccc(NC(c2cccc(F)c2)c2ccc3ccc(C)nc3c2O)n1", "note": "(stereo unspecified)", "activity change, negative = inhibition": "84.7%"},
      {"smiles": "Cc1ccc(CN2CCCn3nc(C(=O)NCc4ccccc4Cl)cc3C2=O)cc1", "activity change, negative = inhibition": "-16.2%"},
      {"smiles": "CC(=O)c1ccc(NC(=O)N[C@@H](Cc2ccccc2)C(=O)O)cc1", "activity change, negative = inhibition": "23.2%"},
      {"smiles": "CCOC(=O)N1CCN(Cc2nnc(-c3ccccc3Cl)o2)CC1", "activity change, negative = inhibition": "-96.5% (active)"},
      {"smiles": "CCn1c(C)c(C)c2cc(C(=O)N3CCN(c4cccc(C)c4C)CC3)ccc21", "activity change, negative = inhibition": "0% and 13.6%"},
      {"smiles": "Cc1ccc2ncc(C(=O)Nc3ccc(OC(F)(F)F)cc3)c(=O)n2c1", "activity change, negative = inhibition": "19.1%"},
      {"smiles": "Cc1ccc2c(C(=O)CN3CCCC3)c(C)[nH]c2c1", "activity change, negative = inhibition": "-81.5% (active)"},
      {"smiles": "Cc1ccc(C(CC(=O)O)Nc2nc(N3CCCCC3)nc(N3CCCCC3)n2)cc1", "note": "(stereo unspecified)", "activity change, negative = inhibition": "-10.1%"},
      {"smiles": "COc1ccc(NC(=O)C(C)SCc2ccccc2)cc1", "note": "(stereo unspecified)", "activity change, negative = inhibition": "-10.8%"},
      {"smiles": "CC(=O)Nc1cc(-c2cccc(CO)c2)cn2c(-c3cccc(C(F)(F)F)c3)cnc12", "activity change, negative = inhibition": "71.5%"},
      {"smiles": "O=C(CCl)Nc1cccc(CP(=O)(c2ccccc2)c2ccccc2)c1", "activity change, negative = inhibition": "-108% (active)"},
      {"smiles": "CCCc1nn2c(=O)cc(CSCC(=O)Nc3cccc(C)c3)nc2s1", "activity change, negative = inhibition": "2.89%"},
      {"smiles": "COc1ccc(-c2ccc(Nc3ccc(S(=O)(=O)N4CCCC4)cc3)nn2)cc1OC", "activity change, negative = inhibition": "-67% (active)"},
      {"smiles": "COc1ccc(CCNC(=O)c2cn(C)c3ccc(S(=O)(=O)N(C)C4CCCCC4)cc3c2=O)cc1OC", "activity change, negative = inhibition": "7.75%"},
      {"smiles": "Cc1ccc(C)c(N2CCN(C(=O)Cn3nc(C)c4sc5ccccc5c4c3=O)CC2)c1", "activity change, negative = inhibition": "23.4%"},
      {"smiles": "CCOc1ccc(CNC(=O)c2ccc(CS(=O)c3ccccc3)o2)cc1", "note": "(stereo unspecified)", "activity change, negative = inhibition": "-3.55%"},
      {"smiles": "CC(C)=N/N=C1/NC(=O)C(Cc2ccccc2)S1", "note": "(stereo unspecified)", "activity change, negative = inhibition": "29.3%"},
      {"smiles": "Cc1cccc(NC(=S)N2CCC(O)CC2)c1C", "activity change, negative = inhibition": "-32.2%"},
      {"smiles": "Cc1ccc(C(C)(C)C)c(OCCCCN2CCCC2)c1", "activity change, negative = inhibition": "-65.6% (active)"},
      {"smiles": "COc1ccccc1N1CCN(c2ccc(=O)n(CC(=O)NCc3ccc(OC(C)C)cc3)n2)CC1", "activity change, negative = inhibition": "13.7%"},
      {"smiles": "Cc1ccc(C)c(C(O)c2ncc(-c3cccc4ccccc34)[nH]2)c1", "note": "(stereo unspecified)", "activity change, negative = inhibition": "4.52%"},
      {"smiles": "O=C(NCCS(=O)(=O)N1CCN(c2ccc(F)cc2)CC1)c1ccccc1Br", "activity change, negative = inhibition": "20.8%"},
      {"smiles": "Cc1ccc([C@H]2C[C@H](O)[C@@H](n3cc(COC(=O)c4ccccc4)nn3)CN2CC2CCCCC2)cc1", "activity change, negative = inhibition": "-100% (active)"},
      {"smiles": "Cc1nn(-c2ccccc2)c(C)c1NC(=O)COC(=O)Cc1ccccc1", "activity change, negative = inhibition": "-13%"},
      {"smiles": "CN(C)CC1Oc2ccccc2OC1(O)c1ccccc1", "note": "(stereo unspecified)", "activity change, negative = inhibition": "-104% (active)"},
      {"smiles": "CCCNC(=O)CCC(=O)N1Cc2ccccc2Oc2ncccc21", "activity change, negative = inhibition": "2.27%"},
      {"smiles": "COC(=O)c1c(C)[nH]c(C(=O)/C=C/c2ccc(Cl)cc2)c1C", "activity change, negative = inhibition": "-85.4% (active)"},
      {"smiles": "CCC1(CC)NC(=O)N(CC(=O)OCC(=O)c2cc(C)c(C)cc2C)C1=O", "activity change, negative = inhibition": "-15.3%"},
      {"smiles": "O=C(CC1N=C2c3ccccc3N=C(SCc3ccc(F)cc3)N2C1=O)NCc1cccs1", "note": "(stereo unspecified)", "activity change, negative = inhibition": "30.3%"},
      {"smiles": "COc1ccc(NC(=O)c2cc3cc(C)ccc3n2C)cc1", "activity change, negative = inhibition": "5.58%"},
      {"smiles": "Cc1ccccc1OCc1ccc(-c2nc(C#N)c(N3CCCCC3)o2)o1", "activity change, negative = inhibition": "-23.6%"},
      {"smiles": "O=C(c1ccc2c(c1)N(Cc1ccccc1F)C(=O)c1ccccc1S2(=O)=O)N1CCOCC1", "activity change, negative = inhibition": "5.01%"},
      {"smiles": "COc1cc(/C=C(\\C#N)C(=O)Nc2ccc3ccccc3c2)c([N+](=O)[O-])cc1OC", "activity change, negative = inhibition": "16.2%"},
      {"smiles": "CCN(C(=O)COC(=O)c1cc(NS(=O)(=O)c2ccc(Cl)c([N+](=O)[O-])c2)ccc1O)C1CCCCC1", "activity change, negative = inhibition": "-23%"},
      {"smiles": "CCOC(=O)c1ccc(COC(=O)c2cc(=O)[nH]c3ccccc23)o1", "activity change, negative = inhibition": "-5.78%"},
      {"smiles": "CCCCNC(=O)c1ccc2c(c1)NC(=O)C(C(C)C)N2", "note": "(stereo unspecified)", "activity change, negative = inhibition": "7.34%"}
    ]}
  ]
}
